These results are taken from PubChem BioAssay (NCI).

About 83,000 compounds went through this panel and 20% of them were active in at least one assay; those are over-represented in the sample as a whole.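 Single-dose data. Exposure time 48 hours. Values below 10 considered active.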 A number with no mark means an inactive call. Calls of active or inactive are those of the source.

Test systems include HCT-15 colon; HT29 colon; SNB-75 CNS; SNB-19 CNS; U251 CNS; PC-3 prostate; SK-MEL-5 melanoma; UACC-62 melanoma; LOX IMVI melanoma; SK-MEL-28 melanoma; SK-MEL-2 melanoma; EKVX NSCLC; SN12C renal; UO-31 renal; TK-10 renal; ACHN renal; CAKI-1 renal; A498 renal; CCRF-CEM leukemia; MOLT-4 leukemia.
Test in all cases: NCI-60 one-dose screen, 48 h (100 = growth as untreated, 0 = no growth, -100 = all killed)
What all share (details): 10 µM unless noted

Turning to `COc1ccc2[nH]c(C(=O)N3CCN(C(=O)OCc4ccc5c(Cl)cc(Cl)c(O)c5n4)CC3)cc2c1`, the growth was -44.2% (active) with HCT-15 colon; -67.1% (active) with HT29 colon; -98.5% (active) in the experiment with SNB-75 CNS; 35.3% with SNB-19 CNS; -97.9% (active) in the experiment on U251 CNS; -73.4% (active) in the experiment with PC-3 prostate. The growth was -99% (active) with SK-MEL-5 melanoma; -97.4% (active) in the experiment on UACC-62 melanoma; -95.3% (active) with LOX IMVI melanoma; -95.8% (active) in the experiment on SK-MEL-28 melanoma; -77.2% (active) in the experiment on SK-MEL-2 melanoma; -76.6% (active) in the experiment on EKVX NSCLC. For the same molecule, the growth in the experiment on SN12C renal was -83.8% (active); in the experiment on UO-31 renal it was -100% (active); in the experiment with TK-10 renal, -99.2% (active); in the experiment with ACHN renal, -100% (active); in the experiment with CAKI-1 renal, -95.6% (active); in the experiment with A498 renal, -13.8% (active). The growth in the experiment with CCRF-CEM leukemia was -9.25% (active); in the experiment with MOLT-4 leukemia, -6.74% (active).
Consider `O=C(CSc1nnc(-c2cnccn2)n1-c1ccccc1)c1ccc(Cl)cc1`, for which the growth in the experiment with HCT-15 colon is 97.5%; in the experiment on HT29 colon, 94.7%; with SNB-75 CNS it was 110%; in the experiment on SNB-19 CNS, 101%; in the experiment with U251 CNS, 93.7%; with PC-3 prostate, 87.8%. Further, the growth is 99.7% with SK-MEL-5 melanoma; 84.9% in the experiment on UACC-62 melanoma; 108% in the experiment on LOX IMVI melanoma; 103% in the experiment on SK-MEL-28 melanoma; 96.4% with SK-MEL-2 melanoma; 103% with EKVX NSCLC. The growth in the experiment with SN12C renal was 87.5%; with UO-31 renal, 94.2%; with TK-10 renal it was 99.2%; with ACHN renal it was 99.8%; in the experiment with CAKI-1 renal, 102%; in the experiment with A498 renal it was 93.1%. The growth was 92.1% with CCRF-CEM leukemia and 93.4% in the experiment on MOLT-4 leukemia.
For `COc1ccc(C(C)=O)cc1S(=O)(=O)Nc1c(N)nc(SC)[nH]c1=O`, the growth is 100% with HCT-15 colon; 104% in the experiment with HT29 colon; 98.2% with SNB-75 CNS; 109% with SNB-19 CNS; 111% in the experiment on U251 CNS; 104% with PC-3 prostate. For the same molecule, the growth in the experiment on SK-MEL-5 melanoma is 100%; in the experiment with UACC-62 melanoma, 97.1%; in the experiment on LOX IMVI melanoma, 96.3%; in the experiment on SK-MEL-28 melanoma, 109%; with SK-MEL-2 melanoma, 111%; with EKVX NSCLC, 101%. The growth in the experiment with SN12C renal is 103%; in the experiment on UO-31 renal, 94.5%; in the experiment with TK-10 renal, 109%; in the experiment on ACHN renal, 106%; in the experiment on CAKI-1 renal, 93.2%; with A498 renal, 106%. Further, the growth is 107% in the experiment with CCRF-CEM leukemia and 99.6% in the experiment with MOLT-4 leukemia.
`COc1ccc(-c2cc(-c3ccc(Cl)cc3)c(C#N)c(=O)n2Cc2ccc(C(=O)Nc3ccccc3N)cc2)cc1`: the growth in the experiment with HCT-15 colon is 68.2%; in the experiment with HT29 colon, 107%; with SNB-75 CNS it was 55.9%; in the experiment with SNB-19 CNS it was 80.2%; with U251 CNS, 88.7%; with PC-3 prostate, 79.6%. Also, the growth was 80.9% with SK-MEL-5 melanoma; 49.5% in the experiment with UACC-62 melanoma; 69.3% with LOX IMVI melanoma; 70% in the experiment with SK-MEL-28 melanoma; 79.3% with SK-MEL-2 melanoma; 82.1% in the experiment on EKVX NSCLC. Besides, the growth in the experiment on SN12C renal is 79.1%; in the experiment with UO-31 renal, 40.5%; in the experiment with TK-10 renal it was 140%; in the experiment with ACHN renal, 96.5%; in the experiment on CAKI-1 renal, 55.8%; with A498 renal it was 84%. The growth in the experiment with CCRF-CEM leukemia is 42.6%; with MOLT-4 leukemia, 66.2%.
`O=C(O)c1ccc(-n2cc(/C=N/Nc3ccccc3)c(-c3ccc(F)cc3F)n2)cc1`: the growth with HCT-15 colon is 51.4%; in the experiment with HT29 colon, 90.5%; in the experiment on SNB-75 CNS, 78.2%; with SNB-19 CNS, 84.3%; in the experiment on U251 CNS, 85.9%; in the experiment on PC-3 prostate, 51.9%. Also, the growth was 58% in the experiment on SK-MEL-5 melanoma; -14.3% (active) in the experiment with UACC-62 melanoma; 18.5% in the experiment on LOX IMVI melanoma; 74.1% in the experiment with SK-MEL-28 melanoma; 15.4% in the experiment on SK-MEL-2 melanoma; 55.2% in the experiment on EKVX NSCLC. Besides, the growth was 73.1% in the experiment with SN12C renal; 13% in the experiment on UO-31 renal; 57.4% in the experiment with TK-10 renal; 47.1% in the experiment on ACHN renal; 28.5% with CAKI-1 renal; 81.7% in the experiment on A498 renal. Further, the growth in the experiment with CCRF-CEM leukemia is 26.6%; in the experiment with MOLT-4 leukemia, 38.7%.
For the molecule `Nc1[nH]n2cc(-c3ccccc3)nc2c1N=Nc1ccc(S(N)(=O)=O)cc1`, the growth was 22.8% with HCT-15 colon; 38.8% in the experiment on HT29 colon; 1.09% (active) in the experiment on SNB-75 CNS; 60.4% with SNB-19 CNS; 38.7% in the experiment with U251 CNS; 32.4% in the experiment with PC-3 prostate. Besides, the growth is 26.8% in the experiment on SK-MEL-5 melanoma; 31.3% in the experiment on UACC-62 melanoma; 17.4% in the experiment with LOX IMVI melanoma; 45% in the experiment with SK-MEL-28 melanoma; 31.6% in the experiment on SK-MEL-2 melanoma; 54.6% in the experiment with EKVX NSCLC. Besides, the growth is 20.1% with SN12C renal; 19.5% with UO-31 renal; 48.4% with TK-10 renal; 8.58% (active) with ACHN renal; 3.86% (active) in the experiment with CAKI-1 renal; 8.19% (active) in the experiment on A498 renal. The growth is 19.7% with CCRF-CEM leukemia and 13.9% in the experiment on MOLT-4 leukemia.
As for `CC(O)(c1ccccc1)C(c1ccccc1)C1CCCCN1` (stereo not given), the growth in the experiment with HCT-15 colon was 96.6%; in the experiment on HT29 colon it was 99.3%; in the experiment on SNB-75 CNS it was 100%; with SNB-19 CNS it was 99.5%; in the experiment on U251 CNS, 100%; in the experiment on PC-3 prostate, 105%. The growth is 103% with SK-MEL-5 melanoma; 95.8% in the experiment on UACC-62 melanoma; 96.8% in the experiment on LOX IMVI melanoma; 109% with SK-MEL-28 melanoma; 117% in the experiment with SK-MEL-2 melanoma; 104% in the experiment on EKVX NSCLC. Moreover, the growth with SN12C renal is 93.1%; in the experiment on UO-31 renal, 93.5%; in the experiment on TK-10 renal, 102%; in the experiment on ACHN renal, 107%; in the experiment with CAKI-1 renal it was 102%; in the experiment with A498 renal it was 106%. Besides, the results for the growth with CCRF-CEM leukemia and with MOLT-4 leukemia were 101% and 99.7%, respectively.
